Laboratory results reported in PubChem BioAssay.
Where “and” joins values, the source holds several entries; their conditions need not be identical. Equal values may be shown once. Calls of active or inactive are those of the source.

Experiments:
Albumin (Bos taurus) = Albumin (Bos taurus) (UniProt P02769); test: compounds binding labelled BSA control protein – biochemical, small-molecule microarray, Alexa647 label, 635/667 nm fluorescence, artefact control for SMM control protein annotation, profiling panel (AID 1118); conditions: BSA-A647 binding, fluorescence 635 nm, higher = more signal;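 note: score merges 667 nm emission intensity and signal-to-noise per printed compound spot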
[1] = probe aXIP binding to arrayed compounds – biochemical, NeuroSMM set, 635/667 nm fluorescence, primary screen (AID 1119); conditions: small-molecule microarray, higher = more signal, called active from +8 up or from −8 down;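 note: probe is the protein aXip251-270 applied at 1 µg/mL to compound-printed slides; binding of probe to printed compounds measured as 667 nm fluorescence plus signal to noise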
[2] = probe aNOTCH3 binding on compound microarray – biochemical, small-molecule microarray, 635/667 nm fluorescence, primary screen (AID 1120); conditions: higher = more signal;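 note: probe is a biotin-tagged antibody raised against NOTCH3 rather than NOTCH3 protein; score merges spot fluorescence near 667 nm with spot signal to noise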
[3] = probe aNOTCH2 binding on compound microarray – biochemical, small-molecule microarray, 635/667 nm fluorescence, primary screen (AID 1121); conditions: higher = more signal;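 note: score merges feature fluorescence read at 667 nm with its signal to noise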
[4] = biological target: Carbonic anhydrase 2 (Homo sapiens) (UniProt P00918); test: compounds binding carbonic anhydrase 2 – biochemical, small-molecule microarray, Alexa647-labelled CAII, profiling panel (AID 1122); conditions: CAII-A647 binding fluorescence, higher = more signal
[5] = COS7 lysate on small-molecule microarray, probe aHis, 635 nm (AID 1123); conditions: COS7 cell lysate, fluorescence, higher = more signal;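 note: z-score combines 667nm fluorescence intensity with signal-to-noise per printed compound spot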
[6] = probe aLAP1 signal on lysate-treated microarray – cell lysate, small-molecule microarray, COS7 lysate, primary screen (AID 1124); conditions: probe aLAP1, fluorescence, higher = more signal;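 note: lysate comes from COS7 cells expressing LAP1 and is applied at 0.3 µg/mL; score merges spot fluorescence near 667 nm with signal-to-noise over triplicate slides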
Sam68 (KHDRBS1) = test: compounds binding KHDRBS1 protein – biochemical, small-molecule microarray, 635 nm fluorescence, primary screen (AID 1125); conditions: higher = more signal;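 note: score merges 667 nm channel intensity with signal to noise over triplicate slides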
[7] = tested on: Chordin-like protein 2 (CHRDL2); test: compounds binding chordin-like 2 – biochemical, small-molecule microarray, 635 nm fluorescence, primary screen (AID 1126); conditions: fluorescence 635 nm, higher = more signal;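 note: printed compound slides probed with Chrdl2 protein at 4 µg/mL for 1 h at 4 C; score merges 667 nm emission intensity with signal to noise over three replicate slides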
[8] = biological target: Concanavalin-A (Canavalia ensiformis) (UniProt P02866); test: compounds binding concanavalin A lectin – biochemical, small-molecule microarray, Alexa647 label, 635 nm, artefact control for SMM control protein annotation, primary screen (AID 1127); conditions: ConA-A647 binding fluorescence, higher = more signal;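 note: z combines 667 nm emission intensity with signal-to-noise across three replicate slides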
[9] = compounds binding Alexa647 anti-His antibody – biochemical, small-molecule microarray, 635 nm fluorescence, artefact control for SMM control protein annotation, primary screen (AID 1128); conditions: higher = more signal;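 note: score merges feature fluorescence with signal-to-noise for each printed compound spot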
[10] = tested on: Human papillomavirus type 1a E7 protein (residues 1-88); test: HPV1a E7 small-molecule binders, primary screen, biochemical, small-molecule microarray, residues 1-88, 635 nm (AID 1129); conditions: small-molecule microarray binding, fluorescence 635 nm; higher = more signal
[11] = biological target: Focal adhesion kinase 1 (Homo sapiens) (UniProt Q05397); test: PTK2 protein binding on printed compound slides – biochemical, small-molecule microarray, 635/667 nm fluorescence, BSA, DTT, primary screen (AID 1130); conditions: 635 nm fluorescence, higher = more signal;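 note: composite of spot emission at 667 nm and signal to noise over triplicate slides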
[12] = tested on: Fibrinogen (Alexa647-labelled); test: Alexa647-fibrinogen binding to printed small molecules – biochemical, small-molecule microarray, 635/667 nm fluorescence, artefact control for SMM control-protein annotation, profiling panel (AID 1131); conditions: fibrinogen-A647 binding fluorescence, higher = more signal;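 note: z-score merges 667 nm fluorescence with per-spot signal-to-noise over triplicate slides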
[13] = biological target: Follistatin (Homo sapiens) (UniProt P19883); test: FST protein binding to printed compounds – biochemical, small-molecule microarray, 635/667 nm fluorescence, primary screen (AID 1132); conditions: 635 nm fluorescence, higher = more signal
[14] = biological target: Fibroblast growth factor 2 (Homo sapiens) (UniProt P09038); test: basic fibroblast growth factor binding to printed compounds – biochemical, small-molecule microarray, 635/667 nm fluorescence, primary screen (AID 1133); conditions: FGF2, fluorescence 635/667, higher = more signal
[15] = JC-1 mitochondrial potential readout, lung cancer cells – cell-based, A549, JC-1 fluorescence, basal, 24 h, 100 nL, profiling panel (AID 1138); conditions: higher = more signal;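 note: A549 lung adenocarcinoma cells under basal conditions with no added stimulus; test concentration not given here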
Lefty1 = Lefty1 protein binding to printed compounds – biochemical, small-molecule microarray, 635/667 nm fluorescence, primary screen (AID 1139); conditions: fluorescence 635/667, higher = more signal
[16] = tested on: wheat germ agglutinin (Triticum aestivum), Alexa647-labelled; test: Alexa647-WGA lectin binding to printed small molecules – biochemical, small-molecule microarray, 635/667 nm fluorescence, artefact control for SMM control-protein annotation, profiling panel (AID 1140); conditions: WGA-A647 binding, 635 nm fluorescence, higher = more signal;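 note: score merges 667 nm feature emission with signal to noise over triplicate slides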
[17] = biological target: Luciferin 4-monooxygenase (Photinus pyralis) (UniProt P08659); test: inhibition of purified Photinus pyralis luciferase – biochemical, luminescence, purified enzyme, 2006 set, primary screen (AID 1141); conditions: purified firefly luciferase, SteadyGlo luminescence, 30 min; higher = more signal, called active from +8 up or from −8 down;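 note: cell-free assay with purified firefly luciferase at 100 ng per well in PBS; test concentration not given here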
Sequence of Luciferin 4-monooxygenase (Photinus pyralis) (P08659 whole entry, looked up): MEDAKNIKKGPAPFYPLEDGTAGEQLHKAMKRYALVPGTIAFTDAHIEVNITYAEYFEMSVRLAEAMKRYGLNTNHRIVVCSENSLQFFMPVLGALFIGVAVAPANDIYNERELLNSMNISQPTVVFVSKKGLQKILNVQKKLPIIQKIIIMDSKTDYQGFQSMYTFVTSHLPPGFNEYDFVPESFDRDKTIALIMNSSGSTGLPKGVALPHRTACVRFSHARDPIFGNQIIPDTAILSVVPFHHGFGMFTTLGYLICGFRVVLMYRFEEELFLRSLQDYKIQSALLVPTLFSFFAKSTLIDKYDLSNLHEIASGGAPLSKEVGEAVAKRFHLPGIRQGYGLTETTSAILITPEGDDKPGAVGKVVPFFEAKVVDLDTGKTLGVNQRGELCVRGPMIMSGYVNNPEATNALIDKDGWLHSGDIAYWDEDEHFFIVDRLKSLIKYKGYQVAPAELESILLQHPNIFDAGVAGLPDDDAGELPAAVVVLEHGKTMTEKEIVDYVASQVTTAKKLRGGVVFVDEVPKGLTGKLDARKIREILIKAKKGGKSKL

Sequence of Follistatin (Homo sapiens) (P19883 whole entry, looked up): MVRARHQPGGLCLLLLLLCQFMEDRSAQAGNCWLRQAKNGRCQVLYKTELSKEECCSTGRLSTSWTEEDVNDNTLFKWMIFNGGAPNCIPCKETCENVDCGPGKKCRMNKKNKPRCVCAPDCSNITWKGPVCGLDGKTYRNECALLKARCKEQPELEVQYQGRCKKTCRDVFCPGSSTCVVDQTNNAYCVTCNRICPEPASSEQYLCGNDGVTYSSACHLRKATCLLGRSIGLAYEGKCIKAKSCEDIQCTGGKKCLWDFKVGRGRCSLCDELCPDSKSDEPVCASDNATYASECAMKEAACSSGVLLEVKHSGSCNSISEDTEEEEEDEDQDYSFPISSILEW
Sequence of Albumin (Bos taurus) (P02769 whole entry, looked up): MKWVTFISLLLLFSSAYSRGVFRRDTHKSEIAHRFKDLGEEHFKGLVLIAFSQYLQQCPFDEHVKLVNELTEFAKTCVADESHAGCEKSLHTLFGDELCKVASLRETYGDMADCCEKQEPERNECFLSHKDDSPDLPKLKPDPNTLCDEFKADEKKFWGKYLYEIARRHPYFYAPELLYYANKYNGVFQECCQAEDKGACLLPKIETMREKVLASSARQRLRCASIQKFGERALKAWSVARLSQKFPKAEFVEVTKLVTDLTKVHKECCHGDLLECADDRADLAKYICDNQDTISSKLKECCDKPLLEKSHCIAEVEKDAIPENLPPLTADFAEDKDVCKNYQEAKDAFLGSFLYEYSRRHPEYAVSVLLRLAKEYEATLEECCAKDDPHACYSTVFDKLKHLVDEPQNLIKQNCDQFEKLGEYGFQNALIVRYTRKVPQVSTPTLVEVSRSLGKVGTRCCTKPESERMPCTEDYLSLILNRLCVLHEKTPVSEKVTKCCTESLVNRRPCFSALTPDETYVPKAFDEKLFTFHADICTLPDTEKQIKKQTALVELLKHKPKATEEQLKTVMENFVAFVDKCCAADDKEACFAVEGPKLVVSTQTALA
Sequence of Fibroblast growth factor 2 (Homo sapiens) (P09038 whole entry, looked up): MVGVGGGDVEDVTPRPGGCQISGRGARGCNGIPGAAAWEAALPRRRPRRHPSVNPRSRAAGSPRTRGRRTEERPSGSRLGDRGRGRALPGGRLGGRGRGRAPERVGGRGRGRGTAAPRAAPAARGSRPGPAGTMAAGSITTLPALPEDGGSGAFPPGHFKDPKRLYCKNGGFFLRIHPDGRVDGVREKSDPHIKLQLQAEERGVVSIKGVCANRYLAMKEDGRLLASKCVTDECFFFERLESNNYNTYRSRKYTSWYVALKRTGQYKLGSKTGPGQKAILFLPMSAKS
Sequence of Focal adhesion kinase 1 (Homo sapiens) (Q05397 whole entry, looked up): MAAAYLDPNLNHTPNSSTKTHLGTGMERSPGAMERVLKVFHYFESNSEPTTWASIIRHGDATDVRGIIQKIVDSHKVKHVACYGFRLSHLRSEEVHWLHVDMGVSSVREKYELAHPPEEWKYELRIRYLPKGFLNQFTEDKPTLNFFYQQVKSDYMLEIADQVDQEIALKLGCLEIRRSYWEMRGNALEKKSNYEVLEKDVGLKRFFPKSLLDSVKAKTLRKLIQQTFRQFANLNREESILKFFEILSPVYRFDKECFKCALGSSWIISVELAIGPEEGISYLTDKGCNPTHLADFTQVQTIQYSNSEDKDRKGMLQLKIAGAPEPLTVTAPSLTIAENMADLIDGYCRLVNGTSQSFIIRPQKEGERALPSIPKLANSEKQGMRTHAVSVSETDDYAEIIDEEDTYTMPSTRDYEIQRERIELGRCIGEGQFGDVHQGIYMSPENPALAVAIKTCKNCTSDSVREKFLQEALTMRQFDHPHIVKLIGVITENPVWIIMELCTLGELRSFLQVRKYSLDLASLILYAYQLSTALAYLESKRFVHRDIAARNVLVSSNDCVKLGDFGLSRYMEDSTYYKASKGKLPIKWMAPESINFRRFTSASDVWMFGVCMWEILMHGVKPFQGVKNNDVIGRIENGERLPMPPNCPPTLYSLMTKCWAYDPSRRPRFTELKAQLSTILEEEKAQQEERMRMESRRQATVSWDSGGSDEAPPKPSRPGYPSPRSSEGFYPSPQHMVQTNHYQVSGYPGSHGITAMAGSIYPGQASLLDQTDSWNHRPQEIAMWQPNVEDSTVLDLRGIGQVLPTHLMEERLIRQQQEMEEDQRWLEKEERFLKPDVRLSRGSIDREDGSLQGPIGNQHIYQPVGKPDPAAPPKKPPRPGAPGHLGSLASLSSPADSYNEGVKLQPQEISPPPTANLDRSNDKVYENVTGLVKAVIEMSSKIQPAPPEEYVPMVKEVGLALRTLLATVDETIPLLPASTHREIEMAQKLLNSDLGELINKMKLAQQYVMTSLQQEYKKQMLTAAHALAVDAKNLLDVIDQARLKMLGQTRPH
Sequence of Concanavalin-A (Canavalia ensiformis) (P02866 whole entry, looked up): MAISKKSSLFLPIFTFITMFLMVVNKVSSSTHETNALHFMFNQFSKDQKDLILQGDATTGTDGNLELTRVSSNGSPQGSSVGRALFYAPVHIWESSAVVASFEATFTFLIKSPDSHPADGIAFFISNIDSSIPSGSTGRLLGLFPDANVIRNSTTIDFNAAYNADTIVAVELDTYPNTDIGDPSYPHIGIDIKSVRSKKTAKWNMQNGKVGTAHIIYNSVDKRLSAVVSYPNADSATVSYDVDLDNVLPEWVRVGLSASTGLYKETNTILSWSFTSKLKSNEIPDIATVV

SMILES | composite z-score (Albumin (Bos taurus)) | composite Z-score [1] | composite z-score [2] | composite z-score [3] | composite z-score [4] | composite z-score [5] | composite z-score [6] | composite z-score (Sam68 (KHDRBS1)) | composite z-score [7] | composite z-score [8] | composite z-score [9] | composite z-score [10] | composite z-score [11] | composite z-score [12] | composite z-score [13] | composite z-score [14] | z-score [15] | composite z-score (Lefty1) | composite z-score [16] | z-score [17]
CO[C@@H]1COC(=O)CC=C[C@H](C)[C@@H](NS(=O)(=O)c2ccc(C)cc2)COC(=O)CC=C[C@@H]1C | 0.451 and -0.303 | -0.288 (inactive) and 0.209 (inactive) | 0.127 and 0.0876 | -0.0995 and -0.175 | 0.0088 and -0.407 | 0.199 and -1.12 | 0.0136 and -0.0513 | 0.762 and 0.68 | 0.685 and 1.25 | -0.0145 and -0.207 | 0.395 and -0.145 | 0.214 and -0.651 | -0.0379 and -0.578 | 0.0363 and -2.26 | 0.407 and 1.42 | 1.16 and 1.17 | 1.66 and -1.16 | 1.32 and 0.9 | 0.216 and -0.0758 | -0.439 (inactive) and 1.32 (inactive)
C=CCN(C(=O)C1N(c2ccc(CCO)cc2)C(=O)C2C(C(=O)O)C3C=CC21O3)c1ccc(OC)cc1 (stereo not given) | -0.326 and -0.0621 | -0.177 (inactive) and -0.773 (inactive) | -0.285 and -0.585 | -0.14 and -0.0932 | 0.93 and 0.471 | -0.188 and -0.412 | -0.0393 and -0.133 | 0.0118 and -1.55 | -0.726 and -2.53 | 0.287 and -1.64 | 0.0218 and -0.668 | -0.304 and -0.769 | 0.0134 and -1.17 | -0.369 and -1.3 | -0.697 and -0.794 | -1.24 and -1.75 | -0.742 and -0.718 | -0.708 and -0.967 | 0.0183 and -0.967 | -0.622 (inactive) and 2.07 (inactive)
COC(=O)C1=C(C)N(Cc2ccccc2)C2=C(C(C)=O)[C@H](c3ccccc3)[C@@](O)(C(=O)OC)C(=O)N2[C@@H]1c1ccccc1 | 0.695 and -0.583 | 0.124 (inactive) and 0.115 (inactive) | -0.0362 and -0.182 | -0.0907 and -0.124 | 0.301 and -0.459 | 0.275 and -0.666 | -0.209 and -0.312 | 1.17 and -1.23 | 0.564 and 0.437 | 0.365 and -0.139 | 0.313 and -0.605 | 1.06 and -0.558 | 0.113 and -0.651 | 0.963 and 0.0691 | 0.764 and -0.238 | 0.745 and 0.282 | 3.76 and 1.44 | 0.638 and -0.0574 | 0.493 and -0.348 | -1.12 (inactive) and -2.89 (inactive)
C=CCN(Cc1ccccc1)C(=O)C1N(C(C)(C)CO)C(=O)C2C(C(=O)O)C3C=CC21O3 (stereo not given) | -1.24 and -0.826 | -0.498 (inactive) and -0.61 (inactive) | -0.358 and -0.475 | -0.126 and -0.0956 | 0.47 and 0.296 | -0.0142 and -0.798 | -0.587 and -0.987 | -1.6 and -1.66 | -2.74 and -1.88 | -2.4 and -2.33 | -1.67 and -0.97 | -1.24 and -0.825 | -0.571 and -1.31 | -2.5 and -2.76 | -2.21 and -1.21 | -1.48 and -2.77 | -0.188 and -0.414 | -2.57 and -1.65 | -1.76 and -0.466 | 0.519 (inactive) and 1.45 (inactive)
CC(C)[Si]1(C(C)C)OCc2cc(C3CC3)nc(CCc3ccccc3)c21 | -0.367 and -0.0511 | -0.145 (inactive) and -0.387 (inactive) | -0.0716 and -0.135 | -0.155 and -0.176 | -0.344 and 0.027 | -0.416 and 0.368 | -0.0371 and -0.455 | -0.636 and 0.47 | 0.32 and 0.195 | 0.211 and 0.513 | -0.363 and -0.0162 | -0.868 and 0.316 | -0.177 and -0.249 | -0.582 and 0.111 | 0.0259 and 0.303 | -0.329 and 0.0149 | -0.323 and -1.45 | -0.237 and 0.22 | -0.269 and 0.0131 | -0.324 (inactive) and 0.744 (inactive)
